Values joined by “and” are separate entries in the source; they are usually repeats but may differ in a detail not shown here. Equal entries are not always repeated. A number with no mark means an inactive call. Inconclusive results are not listed. Active and inactive are the calls of the source. Unless noted, the call rests on the fitted dose curve; in most records, active means well fitted curve in the direction sought with a large enough effect in the repeat runs; inconclusive means weak or mixed curves; inactive means no such curve, though single readings can be large; an effect the other way counts as inactive or inconclusive.

Test [1] is described as follows: qHTS assay to identify small molecule agonists of H2AX - cell viability counter screen (AID 1224847; calls by dose curve;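 further: wild-type CHO-K1 cells; top concentration of the series differs between compounds; nearly all actives have a fitted effect of over 30% in size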). The method in brief:
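After overnight plating of 1000 CHO-K1 cells per well, a 15-concentration compound series was applied for 3 hr at 37C. Luminescence from CellTiter-Glo, read following 30 min at room temperature, reflected cell viability.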

The nature of test [2]: qHTS assay to identify small molecule antagonists of the estrogen related receptor (ERR) signaling pathway from Tox21 library (AID 1224848). Further: nearly all actives have a fitted effect of over 50% in size. Further: potency means the concentration at half of the fitted maximal effect. The method in brief: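 Screening used an ERR reporter line supplied by NTP, exposed for 18 h at 37 C to library compounds delivered in DMSO. Signal was luciferase luminescence developed with ONE-Glo at room temperature for 30 min.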
(In qHTS, concentration-response curves come from the screen itself.)

Test [3] is described as follows: qHTS assay to identify small molecule agonists of the estrogen related receptor (ERR) signaling pathway from Tox21 library (AID 1224849; calls by dose curve; further: nearly all actives have a fitted effect of over 15% in size). The note with it: ERR reporter cell line, ONE-Glo luciferase, 18 h. The method in brief: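 ERR cells, 6 h pre-incubation 37 C/5% CO2; cpd in DMSO pinned; 18 h 37 C; ONE-Glo added, 30 min RT; luminescence read. Agonist mode, qHTS.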

The nature of test [4]: qHTS RealTime-Glo MT Cell Viability Assay in HepG2 cells - 24 hour (AID 1224867). Further: nearly all actives have a fitted effect of over 50% in size. An outline of the steps: (§1)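 Real-time, nonlytic viability: 600 HepG2 cells/well mixed with NanoLuc enzyme plus prosubstrate; 5 h settle, compound (DMSO) added by pintool; luminescence monitored over 40 h at 37 C.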
A short description of test [5]: qHTS RealTime-Glo MT Cell Viability Assay in HEK293 cells - 32 hour (AID 1224868). Further: top concentration of the series differs between compounds; nearly all actives have a fitted effect of over 50% in size. The method in brief:
(§2)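 Cells + reagent dispensed (600 cells/well, HEK293) → 5 h at 37 C/5% CO2 → 23 nL compound in DMSO pinned → 40 h at 37 C → luminescence read at 0, 8, 16, 24, 32, 40 h.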

A short description of test [6]: A CellTox Green Cytotoxicity Assay to monitor cytotoxicity in HEK293 cells - 0 hour (AID 1224869). Further: nearly all actives have a fitted effect of over 50% in size. The method in brief: (§3)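 Nonlytic real-time cytotoxicity: HEK293 + CellTox Green reagent plated, 5 h preincubation, pintool compound addition (23 nL in DMSO), 37 C for 40 h, fluorescence measured at successive time points.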
Test [7] is described as follows: qHTS RealTime-Glo MT Cell Viability Assay in HepG2 cells - 40 hour (AID 1224870). Further: nearly all actives have a fitted effect of over 50% in size. An outline of the steps: (§4)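 HepG2 cells mixed with RealTime-Glo MT reagents (NanoLuc plus cell-permeant prosubstrate) were seeded at 600 cells/well, incubated 5 h at 37 C/5% CO2, then pinned with compounds in DMSO; nonlytic luminescence tracked viability during 40 h treatment.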
The nature of test [8]: A CellTox Green Cytotoxicity Assay to monitor cytotoxicity in HEK293 cells - 40 hour (AID 1224871). Further: nearly all actives have a fitted effect of over 45% in size. The method in brief: as §3
A short description of test [9]: qHTS RealTime-Glo MT Cell Viability Assay in HEK293 cells - 16 hour (AID 1224872). An outline of the steps:
as §2

Test [10] can be described thus: qHTS RealTime-Glo MT Cell Viability Assay in HepG2 cells - 8 hour (AID 1224873). Further: nearly all actives have a fitted effect of over 55% in size. An outline of the steps:
as §4

The nature of test [11]: qHTS RealTime-Glo MT Cell Viability Assay in HEK293 cells - 40 hour (AID 1224874). Further: nearly all actives have a fitted effect of over 50% in size. The note with it: RealTime-Glo luminescence; max response: hits give low values. An outline of the steps:
(§5)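 Cells were seeded together with NanoLuc luciferase and a prosubstrate that viable cells reduce to a luciferase substrate. After a 5 h incubation at 37 C/5% CO2, compounds were added and luminescence was measured repeatedly during 40 h of treatment.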

Test [12] is described as follows: A CellTox Green Cytotoxicity Assay to monitor cytotoxicity in HEK293 cells - 24 hour (AID 1224875). Further: nearly all actives have a fitted effect of over 45% in size. An outline of the steps: as §3
A short description of test [13]: A CellTox Green Cytotoxicity Assay to monitor cytotoxicity in HepG2 cells - 16 hour (AID 1224876). Further: nearly all actives have a fitted effect of over 45% in size. The method in brief:
(§6)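 Read-out is fluorescence of a cyanine dye excluded from live cells that stains DNA of dead HepG2 cells, with signal proportional to cytotoxicity. Plates were read at 0, 8, 16, 24, 32 and 40 h after compound addition.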

Test [14] can be described thus: qHTS RealTime-Glo MT Cell Viability Assay in HepG2 cells - 32 hour (AID 1224877). Further: nearly all actives have a fitted effect of over 55% in size. An outline of the steps:
as §1

The nature of test [15]: A CellTox Green Cytotoxicity Assay to monitor cytotoxicity in HepG2 cells - 24 hour (AID 1224878). Further: nearly all actives have a fitted effect of over 45% in size. The method in brief:
as §6

The nature of test [16]: A CellTox Green Cytotoxicity Assay to monitor cytotoxicity in HepG2 cells - 40 hour (AID 1224879). Further: nearly all actives have a fitted effect of over 40% in size. The method in brief: as §6
The nature of test [17]: qHTS RealTime-Glo MT Cell Viability Assay in HEK293 cells - 0 hour (AID 1224880). Further: nearly all actives have a fitted effect of over 45% in size. Further: potency means the concentration at half of the fitted maximal effect. An outline of the steps:
as §5

Test [18] is described as follows: A CellTox Green Cytotoxicity Assay to monitor cytotoxicity in HEK293 cells - 32 hour (AID 1224881). Further: nearly all actives have a fitted effect of over 40% in size. The method in brief:
as §3

A short description of test [19]: A CellTox Green Cytotoxicity Assay to monitor cytotoxicity in HepG2 cells - 0 hour (AID 1224882). Further: nearly all actives have a fitted effect of over 35% in size. An outline of the steps:
as §6

A short description of test [20]: A CellTox Green Cytotoxicity Assay to monitor cytotoxicity in HepG2 cells - 32 hour (AID 1224883). Further: nearly all actives have a fitted effect of over 50% in size. The method in brief:
as §6
On the % scale 0 is the no-effect control and ±100 the full control effect.

In the case of `C[C@H]1C[C@@H]2[C@H]([C@@H](O)C[C@@]3(C)[C@H]2CC[C@]3(O)C(=O)CO)[C@@]2(C)C=CC(=O)C=C12`, the Potency result in test [1], in test [2], in [5], in test [8], in [9] and in test [12] was “inactive” throughout. Besides, the Potency entry in [13], in test [15], in [16], in [18] and in [20] was “inactive” throughout. In addition, the activity change, positive = activation in test [3] (at 42.5 µM (top of the series)) is -3.14%; in test [3] (at 92.4 µM (top of the series)) it was -13.3%. The call in test [4], in [6], in [7], in test [10], in [14] and in test [19] was inactive. The max response in test [11] was -9.2% and -9.81%. Also, the Potency in test [17] is 7.76 µM (active) and 8.49 µM (active).
Consider `CC(C)(N)CO`, for which the Potency entry in test [1], in test [2], in test [8], in test [9], in test [12] and in test [13] was “inactive” each time. The Potency entry in test [15], in test [16], in [17], in [18] and in [20] was “inactive” each time. Besides, the activity change, positive = activation in test [3] (at 92.4 µM (top of the series)) is 3.88% and 1.99%. The result in test [4], in test [6], in test [7], in test [10], in test [14] and in test [19] was inactive. Moreover, in test [11], the max response was 5.94% and 1.04%.
As for `c1c[nH]cn1`, the Potency result in [1], in test [5], in [8], in [9], in test [12] and in test [13] was “inactive” in each case. For the same compound, the Potency entry in test [15], in [16], in [17], in test [18] and in test [20] was “inactive” each time. Also, the call in [4], in [6], in test [7], in [10], in test [14] and in test [19] was inactive. In addition, in test [11], the max response was 11.4% and 19.2%.
`O=C(O)c1ccccc1C(c1ccc(O)cc1)c1ccc(O)cc1`: the Potency result in [1], in test [2], in [8], in [9], in test [12] and in [13] was “inactive” each time. Also, the Potency result in test [15], in test [16], in [17], in [18] and in test [20] was “inactive” each time. For the same compound, in test [3] (at 92.4 µM (top of the series)), the activity change, positive = activation was 4.92% and 4.34%. The result in test [4], in test [6], in [7], in test [10], in test [14] and in [19] was inactive.
Turning to `CC(C)CC(=O)CC(C)C`, the Potency result in [1], in test [2], in [8], in [9], in [12] and in [13] was “inactive” each time. In addition, the Potency result in test [15], in test [16], in test [17], in [18] and in test [20] was “inactive” throughout. The activity change, positive = activation in test [3] (at 92.4 µM (top of the series)) was 0.354% and 0.455%. In addition, the outcome in test [4], in [6], in test [7], in test [10], in test [14] and in test [19] was inactive.
Regarding `CCCCCCCCCCCCCCCO`, the Potency entry in test [1], in test [2], in test [5], in [8], in [9] and in test [12] was “inactive” in each case. For the same compound, the Potency entry in test [13], in test [15], in test [16], in test [17], in [18] and in [20] was “inactive” each time. For the same compound, in [3] (at 92.4 µM (top of the series)), the activity change, positive = activation was -0.174%. The result in test [4], in [6], in [7], in [10], in test [14] and in [19] was inactive. Moreover, in [11], the max response was 0.0156%.
`c1ccc2c(c1)ccc1ccccc12`: the Potency entry in test [1], in test [5], in test [9], in test [13], in [15] and in test [16] was “inactive” in each case. The Potency result in [17] and in test [20] was “inactive” throughout. The Potency in test [2] was 47.2 µM (active) and 24.3 µM (active). For the same compound, the activity change, positive = activation in test [3] (at 92.4 µM (top of the series)) was -34.9% and -32.3%. For the same compound, the compound was called inactive in [4], in test [6], in test [7], in [10], in [14] and in test [19]. Besides, the max response in test [11] is -10.3%.
Turning to `COS(C)(=O)=O`, the Potency result in test [1], in test [2], in test [5], in test [8], in test [9] and in test [12] was “inactive” throughout. Further, the Potency entry in [13], in [15], in [16], in test [17], in [18] and in test [20] was “inactive” each time. In [3] (at 92.4 µM (top of the series)), the activity change, positive = activation is 1.76% and -2.76%. Also, the outcome in test [4], in test [6], in [7], in test [10], in [14] and in test [19] was inactive. Moreover, in [11], the max response was 0.0927% and -3.51%.
`CCCCC(CC)COC(=O)CS` (configuration not stated): the Potency result in [1], in [2], in test [8], in test [9], in test [12] and in test [13] was “inactive” in each case. Also, the Potency entry in test [15], in [16], in test [17], in [18] and in test [20] was “inactive” each time. Further, the activity change, positive = activation in test [3] (at 92.4 µM (top of the series)) is -0.266% and -15.8%. Besides, the result in test [4], in [6], in [7], in test [10], in test [14] and in test [19] was inactive.
For the compound `Cc1cccc(O)c1`, the Potency entry in [1], in test [2], in test [5], in test [8], in [9] and in [12] was “inactive” in each case. The Potency result in [13], in test [15], in [16], in test [17], in test [18] and in test [20] was “inactive” in each case. Also, in test [3] (at 92.4 µM (top of the series)), the activity change, positive = activation was 8.59% and 2.31%. For the same compound, the result in test [4], in test [6], in test [7], in test [10], in test [14] and in [19] was inactive. For the same compound, the max response in test [11] is 3.75% and 3.48%.
Turning to `Nc1cc([N+](=O)[O-])ccc1O`, the Potency entry in test [1], in test [2], in [8], in test [9], in test [12] and in [13] was “inactive” throughout. The Potency result in test [15], in [16], in test [17], in [18] and in test [20] was “inactive” throughout. For the same compound, the activity change, positive = activation in test [3] (at 92.4 µM (top of the series)) is -4.29% and 0.807%. Besides, the compound was classed as inactive in test [4], in test [6], in test [7], in test [10], in [14] and in test [19]. The max response in test [11] is -21.5% and -15.3%.
As to `OCC(CO)(CBr)CBr`, the Potency entry in test [1], in [2], in [5], in test [8], in [9] and in test [12] was “inactive” in each case. Also, the Potency entry in [13], in test [15], in test [16], in test [17], in [18] and in test [20] was “inactive” each time. For the same compound, in test [3] (at 92.4 µM (top of the series)), the activity change, positive = activation was 2.42% and 0.192%. The compound was classed as inactive in [4], in [6], in [7], in test [10], in test [14] and in [19].

Source of the values: PubChem BioAssay (Tox21).
